SW480 rerep: A quantitative high throughput screen for small molecules that induce DNA re-replication in SW480 colon adenocarcinoma cells; actives 1.8% (n = 340,000); Potency, µM (doses to about 46.1 µM), for inactives: top-dose re-replication activation, usual class: activators; AID 624297, 2012; SW480 DNA re-replication, Hoechst DNA content imaging, 48 h; note: % of control where 0% means no effect; nearly all actives have a fitted effect of over 55% in size
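Quantitative HTS format with DMSO vehicle controls; 48 hr drug incubation at 37 C, then 40 min Hoechst staining and scanning imager measurement at 405 nm excitation.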
MCF10A rereplic: A quantitative high throughput screen for small molecules that induce DNA re-replication in MCF 10a normal breast cells; Potency, µM (top dose mostly 46.1 µM), for the others: top-dose activity, positive = re-replication, hits mostly activators; MCF 10A DNA re-replication, Hoechst nuclear intensity, 48 h; actives 2.9% (n = 350,000); note: % of control where 0% means no effect; nearly all actives have a fitted effect of over 50% in size
VP16 counter: VP16 counterscreen qHTS for inhibitors of ROR gamma transcriptional activity; Drosophila S2 Gal4-VP16 UAS-luciferase, luminescence, 20 h; Potency, µM (top dose mostly 53.6 µM), inactives show at the highest dose activity, negative = inhibition, actives largely listed as inhibitors; actives 3.5% (n = 310,000); AID 2546, 2010;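 note: Gal4-VP16 expression switched on by copper sulfate through the metallothionein promoter; % is set by controls: 0 for no effect and ±100 for the full control effect; nearly all actives have a fitted effect of over 50% in size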
RORg inh: qHTS for inhibitors of ROR gamma transcriptional activity | actives 5.4% (n = 310,000) | Potency, µM (series often up to 53.6 µM), for the others: at the highest dose activity change, negative = inhibition, hits mostly inhibitors | AID 2551, 2010 | Nuclear receptor ROR-gamma (Mus musculus), P51450 | Drosophila S2 Gal4-RORgamma UAS-luciferase reporter, 20 h; note: % is set by controls: 0 for no effect and ±100 for the full control effect; nearly all actives have a fitted effect of over 60% in size
Target sequence (P51450 whole entry, looked up, the tested form may be a part): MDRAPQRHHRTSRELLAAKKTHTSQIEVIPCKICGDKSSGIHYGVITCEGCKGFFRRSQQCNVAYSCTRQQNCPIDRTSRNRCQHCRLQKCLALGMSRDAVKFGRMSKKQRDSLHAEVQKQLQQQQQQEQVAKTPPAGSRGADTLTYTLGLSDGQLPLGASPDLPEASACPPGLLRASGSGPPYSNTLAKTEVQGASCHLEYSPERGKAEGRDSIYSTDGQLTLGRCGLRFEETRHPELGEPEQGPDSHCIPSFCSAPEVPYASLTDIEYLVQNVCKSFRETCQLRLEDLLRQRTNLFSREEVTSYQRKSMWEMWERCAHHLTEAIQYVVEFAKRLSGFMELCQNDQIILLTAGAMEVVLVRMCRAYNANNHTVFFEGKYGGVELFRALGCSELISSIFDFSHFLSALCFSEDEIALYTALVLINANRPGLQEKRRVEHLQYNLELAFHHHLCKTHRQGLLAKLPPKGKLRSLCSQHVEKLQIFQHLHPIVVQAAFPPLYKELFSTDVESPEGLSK
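In this cell-based reporter format, copper sulfate (700 uM final) drives Gal4–ROR gamma fusion expression from a metallothionein promoter in Drosophila Schneider cells; compounds preincubated 1 hr, reporter read after 20 hr at ambient temperature.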
ELG1 repair inh: qHTS screen for small molecules that inhibit ELG1-dependent DNA repair in human embryonic kidney (HEK293T) cells expressing luciferase-tagged ELG1. HEK293T ELG1-luciferase reporter, luminescence, 16 h; DNA damage induced by 5-fluorouridine. Potency, µM (series often up to 46.1 µM), without a hit: at the highest dose activity change, negative = inhibition, actives largely listed as inhibitors. actives 2.3% (n = 330,000); note: % is set by controls: 0 for no effect and ±100 for the full control effect; nearly all actives have a fitted effect of over 55% in size
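Overnight (16 hr) co-exposure of 2,000 cells/well to 5-fluorouridine and compound at 37 °C preceded detection. Luciferase was quantified via ONE-Glo luminescence; loss of signal denotes inhibition.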
* = called active by the depositor; [ ] = dose if it differs, or a comment. Compounds with a hit are over-represented: about 10% of the library has one in this group of screens. Calls come from the whole dose curve; as a rule, active = well fitted curve in the direction sought with a large enough effect; inconclusive = small, poorly fitted or top-dose-only effect, or another doubt; inactive = no such curve, though single readings can be large; an effect the other way counts as inactive or inconclusive. Potency is the fitted concentration of half-maximal effect.

How did CCOC(=O)Cc1cc(=O)n2[nH]cc(-c3ccc(Cl)cc3)c2n1 do in these assays?
SW480 rerep: -10%; MCF10A rereplic: 11%; VP16 counter: inconclusive; RORg inh: 11µM*; ELG1 repair inh: inconclusive

Results for CN(C)/C=C/C(=O)c1c(F)cccc1F ?
SW480 rerep: -7%; MCF10A rereplic: -2%; VP16 counter: -24%; RORg inh: -5%; ELG1 repair inh: 10%

Results for CC1CCN(CC(=O)n2c3c(c4ccccc42)CCCC3)CC1 ?
SW480 rerep: -2%; MCF10A rereplic: 3%; VP16 counter: -6%; RORg inh: 2%; ELG1 repair inh: 7%

Results for C=CCn1c(=O)c2c3c(sc2n2c(Nc4ccc(OC)cc4)nnc12)CCCC3 ?
SW480 rerep: -2%; MCF10A rereplic: 13%; VP16 counter: 5%; RORg inh: 1%; ELG1 repair inh: 8.2µM*

How did N=C1/C(=C\c2ccc(OC(=O)c3ccccc3)cc2)C(=O)N=C2SC(N3CCOCC3)=NN12 do in these assays?
SW480 rerep: 2%; MCF10A rereplic: -4%; VP16 counter: inconclusive; RORg inh: inconclusive; ELG1 repair inh: -3%

Results for Cc1ccc(-n2nc3c(=O)n(C(C)C(=O)NCCC4=CCCCC4)nc(C)c3c2C)cc1 (stereo unspecified) ?
SW480 rerep: -3%; MCF10A rereplic: -8%; VP16 counter: -29%; RORg inh: 36%; ELG1 repair inh: -25%

How did COc1ccccc1-c1nnc(NC(=O)C(C)Sc2nncn2C)s1 (stereo unspecified) do in these assays?
SW480 rerep: 5%; MCF10A rereplic: -7%; VP16 counter: -6%; RORg inh: 1%; ELG1 repair inh: inconclusive

Results for COc1ccc(C(=O)Nc2ccc(Cl)cn2)cc1Cl ?
SW480 rerep: inconclusive; MCF10A rereplic: 18µM*; VP16 counter: -6%; RORg inh: 4%; ELG1 repair inh: inconclusive

How did COc1ccccc1N1CCN(C(=S)Nc2ccc3nc(N4CCOCC4)cc(C)c3c2)CC1 do in these assays?
SW480 rerep: inconclusive; MCF10A rereplic: inconclusive; VP16 counter: inconclusive; RORg inh: 4.5µM*; ELG1 repair inh: 18µM*

How did C/C(CCN1CCCc2nc(C)c(C)cc21)=N\O[C@@H](C)CN1CCCc2nc(C)c(C)cc21 do in these assays?
VP16 counter: 4%[10 µM]; RORg inh: 3%[10 µM]

What do the screens show for `Cc1ccc(S(=O)(=O)N2CCCC2CNC(=O)C(=O)NCc2ccccn2)cc1` (stereo unspecified)?
SW480 rerep: 20%; MCF10A rereplic: -21%; ELG1 repair inh: 5%

Results for CC1=C(C(=O)Nc2ccccc2C(F)(F)F)C(c2sccc2C)NC(=S)N1 (stereo unspecified) ?
SW480 rerep: inconclusive; MCF10A rereplic: inconclusive; VP16 counter: -2%; RORg inh: 20µM*; ELG1 repair inh: 1%

How did CCCS(=O)(=O)N1CCN(C2CCC(C)CC2)CC1 (stereo unspecified) do in these assays?
SW480 rerep: -3%; MCF10A rereplic: 4%; VP16 counter: 6%; RORg inh: -7%; ELG1 repair inh: -3%

How did Cc1ccc(-c2oc3ccccc3c(=O)c2O)cc1 do in these assays?
SW480 rerep: 8%; MCF10A rereplic: 26µM*; VP16 counter: 13µM*; RORg inh: 4µM*; ELG1 repair inh: inconclusive

Results for Cc1cc2c(cc1S(=O)(=O)Nc1ccc(OC(F)(F)F)cc1)OCC(=O)N2 ?
SW480 rerep: 1%; MCF10A rereplic: -4%; VP16 counter: 7%; RORg inh: 12%; ELG1 repair inh: 5%

What do the screens show for `CCN(CC)c1ccc(N=Nc2nn(C)c(C)c2[N+](=O)[O-])cc1`?
SW480 rerep: 1%; MCF10A rereplic: 11%; VP16 counter: inconclusive; RORg inh: 5µM*; ELG1 repair inh: inconclusive

Results for Cc1ccc(S(=O)(=O)CCC(=O)c2cccc([N+](=O)[O-])c2)cc1 ?
SW480 rerep: 2%; MCF10A rereplic: 3.7µM*; VP16 counter: 5µM*; RORg inh: 4µM*; ELG1 repair inh: inconclusive

What do the screens show for `COc1ccc(S(=O)(=O)Nc2cccc3c2O[C@H](CN(C)S(=O)(=O)c2ccccc2)[C@@H](C)CN([C@H](C)CO)C3=O)cc1`?
SW480 rerep: 0.82µM*; MCF10A rereplic: 0%; ELG1 repair inh: 6%

How did O=c1c(-c2cccs2)nc2cnc(Oc3cccc(Cl)c3)nc2n1C1CC1 do in these assays?
VP16 counter: 3%; RORg inh: 2%

How did COc1cc2sc(-c3ccc(S(C)(=O)=O)cc3)c(C#CCO)c2cc1OC do in these assays?
SW480 rerep: -2%; MCF10A rereplic: inconclusive; ELG1 repair inh: 0%

Results for CCc1nnc(NC(=O)c2sc3nc4c(cc3c2N)CCCCC4)s1 ?
SW480 rerep: 8.2µM*; MCF10A rereplic: 16µM*; VP16 counter: inconclusive; RORg inh: inconclusive; ELG1 repair inh: inconclusive

Results for COC(=O)c1sc(NC(=O)C2CCCO2)c(C(=O)OC)c1C (stereo unspecified) ?
SW480 rerep: -4%; MCF10A rereplic: 2%; VP16 counter: 0%; RORg inh: 3%; ELG1 repair inh: inconclusive

What do the screens show for `CCN(CC)C(=S)SCC(=O)Nc1ncc2c(n1)CC(C)(C)CC2=O`?
SW480 rerep: -1%; MCF10A rereplic: 7%; VP16 counter: 4%; RORg inh: 16%; ELG1 repair inh: -12%

What do the screens show for `CC(=O)Nc1ccccc1C(=O)C(=O)Nc1ccc(C)c(C)c1`?
SW480 rerep: 1%; MCF10A rereplic: 4%; VP16 counter: 19%; RORg inh: inconclusive; ELG1 repair inh: inconclusive

Results for O=C(Nc1ccc(N2CCN(C(=O)c3ccc(Cl)cc3)CC2)cc1)c1ccc2c(c1)OCCO2 ?
SW480 rerep: 2%; MCF10A rereplic: 6%; VP16 counter: 1%; RORg inh: 24%; ELG1 repair inh: 4.1µM*

What do the screens show for `Cc1nnc(NC(=O)c2ccc(S(=O)(=O)N3CCCCC3C)cc2)o1` (stereo unspecified)?
SW480 rerep: 17%; MCF10A rereplic: 15%; VP16 counter: 1.1µM*; RORg inh: 1.1µM*; ELG1 repair inh: -4%

How did COc1cc(NS(=O)(=O)c2ccc(N/C=C(\C#N)c3nc4ccccc4o3)cc2)nc(OC)n1 do in these assays?
SW480 rerep: -5%; MCF10A rereplic: 9%; VP16 counter: 2%; RORg inh: 44%; ELG1 repair inh: 8%

Results for CCCCn1c(-c2csc(CC)c2)n[nH]c1=S ?
SW480 rerep: -8%; MCF10A rereplic: 3%; VP16 counter: inconclusive; RORg inh: 0.79µM*; ELG1 repair inh: 0%

Compound activity as filed in PubChem.
